Measurements reported in the supplement of paper PMC11732987, “Enantioselective OTUD7B fragment discovery through chemoproteomics screening and high-throughput optimisation” (Communications Chemistry, 2025).

These molecules were tested against USP14 (UniProt P54578) (assay: log2 ratio of Biotin-Ahx-Ub-VS probe labelling (fragment/DMSO); higher = less target engagement (more negative = stronger competition), active = hit call of the paper (q ≤ 0.05, log2 ratio ≤ -1)). Details: compound concentration: 200 uM; treatment time: 3 h.
Method: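 Competitive ABPP in HEK293T cell lysate. Lysates were treated with each chloroacetamide fragment at 200 µM for 3 h, then with Biotin-Ahx-Ub-VS (0.5 µM, 1 h), NeutrAvidin-enriched and analysed by diaPASEF LC-MS/MS. Protein LFQ was median-normalised; average log2 ratio is fragment/DMSO from an unpaired t-test (n=3 treated, n=44 DMSO). Hits: q ≤ 0.05, log2 ratio ≤ -1, unique peptides ≥ 2.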

USP14, sequence (P54578 whole entry, the tested form may be a part): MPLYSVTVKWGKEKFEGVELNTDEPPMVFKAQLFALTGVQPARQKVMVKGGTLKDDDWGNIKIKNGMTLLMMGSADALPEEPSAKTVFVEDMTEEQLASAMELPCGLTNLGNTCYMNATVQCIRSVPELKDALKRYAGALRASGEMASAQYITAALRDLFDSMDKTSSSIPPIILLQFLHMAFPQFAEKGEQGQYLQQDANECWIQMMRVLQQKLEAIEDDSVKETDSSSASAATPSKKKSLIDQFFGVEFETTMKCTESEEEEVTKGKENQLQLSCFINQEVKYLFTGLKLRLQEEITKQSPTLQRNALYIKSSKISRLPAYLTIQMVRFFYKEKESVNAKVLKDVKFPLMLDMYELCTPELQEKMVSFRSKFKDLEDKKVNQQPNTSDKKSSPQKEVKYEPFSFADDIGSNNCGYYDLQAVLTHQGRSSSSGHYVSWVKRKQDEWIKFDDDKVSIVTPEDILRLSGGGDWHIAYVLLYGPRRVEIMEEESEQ

SMILES	log2 ratio of Biotin-Ahx-Ub-VS probe labelling
Cc1c(NC(=O)CCl)c(=O)n(-c2ccccc2)n1C	-0.215 (inactive)
O=C(CCl)N(C1CCCC1)C1CCS(=O)(=O)C1 (stereo not given)	-0.171 (inactive)
Cl.O=C(CN1CCN(C(=O)CCl)CC1)Nc1ccc(F)cc1	-0.0648 (inactive)
O=C(CCl)N1CCN(C(=O)N2CCCCC2)CC1	-1.06 (active)
O=C(CCl)NCC(=O)N1CCCC1	-0.0869 (inactive)
Cc1cc(NC(=O)CCl)n(-c2ccccc2)n1	0.0764 (inactive)
Cc1cccc(C(CNC(=O)CCl)N2CCOCC2)c1.Cl (stereo not given)	0.0229 (inactive)
C/C(=C\CNC(=O)CCl)c1cnn(C)c1.Cl	-0.247 (inactive)
Cc1ccc(C)c(NC(=O)CCl)c1	-0.687 (inactive)
CNC(=O)C1CCN(C(=O)CCl)CC1	-0.146 (inactive)
Cc1ccc(C(=O)NCCNC(=O)CCl)cc1	-0.414 (inactive)
O=C(CCl)N1CCc2ccccc2C(O)C1 (stereo not given)	-0.255 (inactive)
O=C(CCl)NC1(c2ccc3c(c2)OCCO3)CCCC1	-0.293 (inactive)
O=C(CCl)N1CCC(c2nc3ccccc3o2)CC1	-0.483 (inactive)
Cc1cccnc1NC(=O)C1CCN(C(=O)CCl)CC1.Cl	-0.377 (inactive)
Cc1n[nH]c(=O)c2c(NC(=O)CCl)oc(C)c12	0.0281 (inactive)
COc1cc(Cl)c(C)cc1NC(=O)CCl	-0.458 (inactive)
O=C(CCl)N1CCCC2CCCCC21 (stereo not given)	-0.25 (inactive)
Cc1ccccc1C1(CNC(=O)CCl)CCOCC1	-0.0489 (inactive)
Cl.Cn1nccc1C(NC(=O)CCl)c1ccccc1 (stereo not given)	-0.0812 (inactive)

SMILES	log2 ratio of Biotin-Ahx-Ub-VS probe labelling
COCC1C=CCCN1C(=O)CCl (stereo not given)	-0.0905 (inactive)
O=C(CCl)N1CC2(CCOCC2)C1	-0.191 (inactive)
O=C(CCl)NCc1ccc2c(c1)OCO2	0.052 (inactive)
N#Cc1ccccc1N1CCN(C(=O)CCl)CC1	-0.673 (inactive)
CN(C)C(=O)c1ccc(CNC(=O)CCl)cc1	0.0549 (inactive)
O=C(CCl)NCc1cccc(F)c1	-0.167 (inactive)
O=C(CCl)Nc1ccc(Cl)c(F)c1	-0.481 (inactive)
O=C(CCl)N1CCC(=C(F)CO)C1	0.054 (inactive)
Cc1ccc(CNC(=O)CCl)nc1C.Cl	-0.372 (inactive)
O=C(CCl)Nc1ccc(F)cc1Cl	-0.833 (inactive)
N#Cc1ccc(Cl)cc1NC(=O)CCl	-0.283 (inactive)
O=C(CCl)N(C1=CCCCC1)C1CC1	-0.423 (inactive)
O=C(CCl)Nc1ccccc1C(F)(F)F	-0.46 (inactive)
O=C(CCl)N1CCC(OCc2ccccc2F)CC1	0.0975 (inactive)
C#Cc1cccc(NC(=O)CCl)c1	-0.191 (inactive)
CN(CCc1ncc(Br)cn1)C(=O)CCl.Cl	-0.0202 (inactive)
COc1ccc(C2CCCN2C(=O)CCl)c(OC)c1 (stereo not given)	-0.545 (inactive)
C[C@@H](NC(=O)CCl)c1cccc(C#N)c1	-0.243 (inactive)
O=C(CCl)N1CCC(O)(Cc2ccc(F)cc2)C1 (stereo not given)	0.271 (inactive)
O=C(CCl)N[C@H]1CC[C@@H](CO)CC1	-0.814 (inactive)
